Experimental findings from PMC4552634, “A New Set of Chemical Starting Points with Plasmodium falciparum Transmission-Blocking Potential for Antimalarial Drug Discovery” (PLoS ONE, 2015) are described below.

SMILES strings stand for the structures. Read-outs that look alike come from different tables or passages of the source. Hit rate of the full screen: of about 13,000 compounds, about 3,200 (25%) showed an effect of 50% or more. Some of the results follow.

This assay has as its system P. falciparum stage V gametocytes. Also noted: BacTiter-Glo ATP luminescence viability of purified stage V gametocytes in 384-well plates, per cent inhibition versus DMSO. Conditions: 48 h, 5 µM, inhibitor.

The term % Inhibition denotes the relative decrease from the control value, in per cent. As to `COc1ccccc1NC(=O)c1cc(C(=O)c2cc(Cl)ccc2O)cn(-c2ccccc2OC)c1=O` [TCMDC-124338], the “% Inhibition” value is 29.65%.
Still for that read-out and setting: then `CC(=O)N(Cc1nc(-c2cc(C(F)(F)F)cc(C(F)(F)F)c2)cs1)c1c(C)cccc1C` [TCMDC-135641], with 20.05%.
Turning to `c1cc(OCCN2CCCC2)ccc1CNC1CCN(CC2CCCCC2)CC1` [TCMDC-141656], the “% Inhibition” value was 42.11%.
The same measure, in the same setting: then `CCc1ccc(C2CCN(CCCCNC(=O)c3ccc(NC(=O)c4ccc(Cl)cc4)cc3)CC2)c(OCC(=O)OC)c1` [TCMDC-138707], with 40.9%; and `O=C1OC2(CCN(C(=O)c3ccc(-n4cnnn4)cc3)CC2)CN1Cc1ccc(Cl)c(Cl)c1` [TCMDC-136544], with 34.85%; and `CC(C)(CNCc1ccc(Cl)c(Cl)c1)c1nc(-c2ccc(Cl)c(O)c2)c(-c2ccncc2)[nH]1` [TCMDC-140688], with 78.8%.
With `CC(=O)Nc1ccc(OCCN(CC(C)C)c2ccc(C(F)(F)F)c(C#N)c2)c(Cl)c1` [TCMDC-132793], the “% Inhibition” value was found to be 18.14%.
`CCc1cc(N2CCN(c3ccccc3F)CC2)nc(SCc2ccc(C(=O)NC3CC3)o2)n1` [TCMDC-124808]: the “% Inhibition” value is 29.7%.
For the compound `CC[C@H](NC(=O)c1ccc(NC(=O)OC(C)(C)C)cc1)C(=O)N[C@@H](CO)C(=O)NCCCCc1ccccc1` [TCMDC-137189], the “% Inhibition” value was 5.299%.
The same measure, in the same setting: then `Clc1ncnc2scc(-c3ccc(Br)cc3)c12` [TCMDC-125318], with -35.26%; and `Nc1nc(N)c2c(ccc3nn(S(=O)(=O)N4CCCC4)cc32)n1` [TCMDC-137854], with 1.328%.
On to `COc1c(C=NNc2nc(Nc3ccccc3)nc(Nc3ccccc3)n2)ccc(Br)c1O` [TCMDC-125800], for which the “% Inhibition” value is recorded as 79.97%.
Turning to `CCN(CC)CC(O)Cc1c2ccc([N+](=O)[O-])cc2nc2cc(OC)c(OC)cc12` (stereo not drawn) [TCMDC-138126], the “% Inhibition” value was 37.45%.
As for `CC(C)NCc1ccc(-c2ccc(NC(=O)c3cccc(Cl)c3)cc2)cc1` [TCMDC-132592], the “% Inhibition” value is recorded as 87.86%.
Take `Cc1ccc(NC(=O)NC2CCN(CCCCCNC(=O)/C=C/c3ccc(Cl)c(Cl)c3)CC2)cc1` [TCMDC-135703]: the “% Inhibition” value was -0.844%.
As for `NS(=O)(=O)c1cccc(Nc2nccc(-c3c(-c4cccc(NC(=O)c5c(F)cccc5F)c4)nn4ccccc34)n2)c1` [TCMDC-135780], the “% Inhibition” value is -65.73%.
Turning to `c1ccc(CCNc2ccnc(Nc3ccc4n[nH]nc4c3)n2)cc1` [TCMDC-136881], the “% Inhibition” value is on record as 0.773%.
The same measure, in the same setting: with `NCC1CCCN1Cc1ccc(-c2ccc(-c3nc4ccc(C(F)(F)F)cc4[nH]3)cc2)cc1` (stereo not drawn) [TCMDC-132995] the figure was 50.61%; with `CN1CCN(CCCN(Cc2cccc(-c3cccc(CNCc4ccc5c(c4)OCO5)c3)c2)C(=O)CCC2CCCC2)CC1` [TCMDC-140556], 67.58%.
As for `O=C(NC1CCC1)C1CCN(C(c2ccccc2)c2cc(F)cc(F)c2)CC1` (stereo not drawn) [TCMDC-135514], the “% Inhibition” value is given as -3.594%.
As to `N#Cc1ccc(NC(=NCc2ccc(Cl)cc2Cl)Nc2cccc(Cl)c2Cl)c(O)c1` [TCMDC-140224], the “% Inhibition” value is listed as -0.417%.
Consider `CC[C@H](NC(=O)c1c(N)c(-c2sccc2Cl)nc2ccccc12)c1ccccc1` [TCMDC-141650], for which the “% Inhibition” value is listed as 17.42%.
In the case of `CCCCCCC(C)c1cc(O)c2c(c1)OC(=O)CC2(CC)c1ccccn1` (stereo not drawn) [TCMDC-131681], the “% Inhibition” value stood at -3.085%.
For `N#Cc1ccc(C(=O)Nc2ccc(-c3cccc(CN4CCCC4)c3)cc2)cc1` [TCMDC-132668], the “% Inhibition” value was found to be 1.206%.
Take `CCn1c(SCc2ccccc2)nc2c1c(=O)[nH]c(=O)n2C` [TCMDC-125734]: the “% Inhibition” value is reported as -6.834%.
For the compound `NC1=NC(Cc2ccccc2)N(c2ccc(Cl)cc2)C(N)=N1` (stereo not drawn) [TCMDC-131291], the “% Inhibition” value is 0.2754%.
Regarding `Cc1cccc2[nH]c(-c3ccc(-c4ccc(CN5CCN(CCN6CCOCC6)CC5)cc4)cc3)nc12` [TCMDC-133931], the “% Inhibition” value is recorded as 6.93%.
As for `CCNc1cc(C(=O)N[C@@H](Cc2cccc(Cl)c2)[C@H](O)CNC(C)CCCC(C)C)cc(N2CCCCS2(=O)=O)c1` (stereo partly drawn) [TCMDC-135225], the “% Inhibition” value was 15.74%.
Turning to `C[C@@]12C[C@@H](Nc3nc(NCCc4ccc(O)cc4)nc(N4CCNCC4)n3)C[C@@H](C1)c1cccc(Cl)c1O2` [TCMDC-134047], the “% Inhibition” value was -6.304%.
Regarding `CCOC(=O)c1c(SCc2cccc(F)c2F)[nH]c2ccccc2c1=O` [TCMDC-141118], the “% Inhibition” value was 58.44%.
Regarding `COc1ccc2nc(-c3cc(-c4ccc(NC(=O)CN5CCOCC5)cc4)cnc3N)[nH]c2c1` [TCMDC-135373], the “% Inhibition” value is given as 7.84%.
Consider `CCOc1ccc(C(=O)Nc2ccc(-c3nc4ccccc4[nH]3)cc2)cc1[N+](=O)[O-]` [TCMDC-125221], for which the “% Inhibition” value is given as -12.2%.
For `COc1c(C2CCN(CCCCNC(=O)c3ccc(-c4ccc(NC(=O)C(F)(F)F)cc4)cc3)CC2)ccc2c1CCCC2` [TCMDC-134380], the “% Inhibition” value is 96.81%.
Consider `c1cncc(-c2cccc(CNc3nccc(Nc4ccc(OCCN5CCOCC5)cc4)n3)c2)c1` [TCMDC-134667], for which the “% Inhibition” value is reported as 2.743%.
`CCC(C)Oc1ccc(CCCON2C(N)=NC(N)=NC2(C)C)cc1` (stereo not drawn) [TCMDC-131784]: the “% Inhibition” value is 25.06%.
On to `CCC(C)(C)n1c(C)cc2c3c(N)nc(N)nc3ccc21` [TCMDC-137307], for which the “% Inhibition” value is recorded as 10.01%.
`NC(N)=NC(=O)Nc1cc(Br)c(Cl)c(C(F)(F)F)c1` [TCMDC-137513]: the “% Inhibition” value is reported as -25.86%.
In the case of `O=C(CSc1nc2ccccc2c(=O)n1CC1CCCO1)Nc1cc(C(F)(F)F)ccc1Cl` (stereo not drawn) [TCMDC-123732], the “% Inhibition” value worked out at -97.98%.
The same measure, in the same setting: with `CCCCCCCc1ccc(-c2c(C)[nH]c(C)c(Cl)c2=O)cn1` [TCMDC-135816] the figure was 34.89%.
As to `CC(C)C[C@H](NC(=O)c1cc2ccccc2s1)C(=O)N[C@H]1CCN(Cc2ccc(OC[C@@H]3CCCN3C)c(Cl)c2)C1` [TCMDC-140292], the “% Inhibition” value was determined as 28.24%.
Turning to `O=C(c1cccc(Cl)c1)N1CCN(c2ccc([N+](=O)[O-])c(NC3CC3)c2)CC1` [TCMDC-125827], the “% Inhibition” value came out at 67.12%.
Still for that read-out and setting: with `NC(N)=NC(=O)Nc1cc(Cl)c(Br)c(Cl)c1` [TCMDC-137507] the figure was -11.69%; with `CN(C)c1ccc(-c2nnc(Sc3ccc(C#N)c([N+](=O)[O-])c3)n2Cc2ccco2)cc1` [TCMDC-135611], 2.069%.
On the same count and under the same terms, with `Cc1cc(-c2ccc(O)c(CNC3CCCCC3)c2)cnc1N` [TCMDC-138129] the figure was -11.73%; with `COc1ccc2c(NN=Cc3ccncc3)cc(C)nc2c1` [TCMDC-142038], 85.05%; with `C/C=C/C=C/C1=NCCc2cc(OCCC)ccc21` [TCMDC-137442], 112.8%.
Consider `O=C(/C=C/c1ccc(Cl)c(Cl)c1)NCCCCCN1CCC(NC(=O)Nc2cccc(Cl)c2Cl)CC1` [TCMDC-135725], for which the “% Inhibition” value is given as -48.39%.
`CC(C)c1ccc(NC(=O)NCCCC2CCCN(CCCCCNC(=O)/C=C/c3ccc(Cl)c(Cl)c3)C2)cc1` (stereo not drawn) [TCMDC-139515]: the “% Inhibition” value is listed as 38.89%.
On the same count and under the same terms, with `CN/C(=C\[N+](=O)[O-])NCCSCc1cc(C)c(CN(C)C)s1` [TCMDC-131256] the figure was 8.916%; with `O=C(/C=C/c1ccc(Cl)cc1Cl)NC1CCC(CN2CCC(c3c[nH]c4ccccc34)CC2)CC1` (stereo not drawn) [TCMDC-139704], -6.512%; with `CCNC(=O)CCc1cccc(Br)c1` [TCMDC-137648], 26.26%.
Still for that read-out and setting: then `CN1CCN(c2ccnc3cc4ccccc4cc23)CC1` [TCMDC-124200], with 1.444%; and `N#Cc1ccc(-n2cc(C(=O)Nc3ccc4c(c3)CCN(C3CCC3)CC4)c(C(F)(F)F)n2)cc1` [TCMDC-136080], with 23.35%; and `CCCNC(=O)c1ccnc(-c2ccc(CNC3Cc4ccccc4C3)cc2)c1` [TCMDC-134255], with 1.364%.
Same read-out and setting: then `COc1ccc2c(NN=Cc3ccc(F)cc3)cc(C)nc2c1` [TCMDC-142086], with 107.2%.
Consider `Nc1c2ccccc2nc2cc([N+](=O)[O-])ccc12` [TCMDC-132031], for which the “% Inhibition” value was determined as 75.87%.
On the same count and under the same terms, with `COc1ccc(CNCc2ccccc2)cc1-c1cccc(S(=O)(=O)NCCN2CCCC2)c1` [TCMDC-132268] the figure was 57.83%; with `CC[C@H]1CN2CC[C@H]1C[C@H]2[C@H](O)c1ccnc2ccc(O)cc12` [TCMDC-131425], 22.33%; with `CCOC(=O)C(C)(C)Oc1ccc(C(=C2CC(C)(C)CC(C)(C)C2)c2ccc(O)cc2)cc1` [TCMDC-135525], -61.64%.
For the compound `CCN(CC)C(=NC(=N)Nc1ccc(Cl)cc1)NCCCCCCCCNC(=NC(=N)Nc1ccc(Cl)cc1)N(CC)CC` [TCMDC-131812], the “% Inhibition” value came out at 116.8%.
`COc1cc2nc(Cl)nc(Nc3ccncc3)c2cc1OC` [TCMDC-123606]: the “% Inhibition” value is on record as 31.62%.
With `COc1cc2nccc(Nc3ccc(Oc4ccccc4)cc3)c2cc1OC.Cl` [TCMDC-131917], the “% Inhibition” value is -23.95%.
Turning to `NC1=NC2(CCCCC2)N(OCCCCCCCCNc2nc(N)nc(N)n2)C(N)=N1` [TCMDC-140517], the “% Inhibition” value is 6.685%.
With `Nc1ccc2c(N)c3ccccc3nc2c1` [TCMDC-132034], the “% Inhibition” value is reported as 26.54%.
For `COc1ccc(NC(=O)CCNc2cc(C)nc(NCCc3ccc(F)cc3)n2)cc1` [TCMDC-134864], the “% Inhibition” value is reported as 55.47%.
In the case of `CCC1CN2CCc3c([nH]c4ccccc34)[C@@H]2C[C@@H]1CC1NCCc2cc(OC)c(OC)cc21` (stereo partly drawn) [TCMDC-142008], the “% Inhibition” value (% Inhibition) was -47.66%.
